Laboratory results reported in PubChem BioAssay AID1159580 (chemical genetic matrix, 2015).
Values joined by “and” are separate entries in the source; they are usually repeats but may differ in a detail not shown here. Equal values may be shown once. The whole screen tested about 5,500 compounds, of which about 2,000 (36%) were called active. Inconclusive results (about 18%) are left out. No stated cut-off is given here; in the data, active means normalized growth mostly below about 0.91 (no sharp cut-off); inconclusive means no clear call, values can overlap the other calls; inactive means mostly above about 0.92. The list shows a part of the results.

Experiment: chemical genetic growth profiling, strain panel (AID 1159580);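 further: tested at 20 µM; growth read once vehicle control cultures reached saturation at 30 °C; 1 = growth at the plate median or of vehicle wells; lower values mean less growth of the strain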
Conditions: S. cerevisiae deletion strains, growth OD

Measured: normalized growth

S=C=NCc1ccccc1
active: locus YAL013W, strain DEP1, active compounds read low 0.0579 | locus YAL021C, strain ccr4, active compounds read low 0.661 | locus YAL026C, strain drs2, active compounds read low 0.0761 | locus YAL030W, strain snc1, active compounds read low 0.0648 | locus YBL061C, strain skt5, active compounds read low 0.079 | locus YBR009C, strain hhf1, active compounds read low 0.0753 | locus YBR021W, strain FUR4, active compounds read low 0.17 | locus YBR023C, strain chs3, active compounds read low 0.0813 | locus YBR171W, strain sec66, active compounds read low 0.117 | locus YBR229C, strain ROT2, active compounds read low 0.0461 | locus YBR231C, strain swc5, active compounds read low 0.0718 | locus YBR279W, strain paf1, active compounds read low 0.0918 | locus YCL011C, strain gbp2, active compounds read low 0.0749 | locus YCL016C, strain dcc1, active compounds read low 0.0958 | locus YCL029C, strain bik1, active compounds read low 0.0592 | locus YCL061C, strain MRC1, active compounds read low 0.0833 | locus YCL069W, strain vba3, active compounds read low 0.0787 | locus YCR088W, strain abp1, active compounds read low 0.069 | locus YDL005C, strain med2, active compounds read low 0.583 | locus YDL035C, strain GPR1, active compounds read low 0.0548 | locus YDL040C, strain nat1, active compounds read low 0.139 | locus YDL074C, strain BRE1, active compounds read low 0.0981 | locus YDL101C, strain DUN1, active compounds read low 0.0649 | locus YDL134C, strain PPH21, active compounds read low 0.0517 | locus YDL185W, strain tfp1, active compounds read low 0.0574 | locus YDL192W, strain arf1, active compounds read low 0.0627 | locus YDR001C, strain nth1, active compounds read low 0.07 | locus YDR069C, strain doa4, active compounds read low 0.143 | locus YDR101C, strain arx1, active compounds read low 0.0574 | locus YDR137W, strain rgp1, active compounds read low 0.616 | locus YDR150W, strain NUM1, active compounds read low 0.0586 | locus YDR159W, strain sac3, active compounds read low 0.275 | locus YDR162C, strain NBP2, active compounds read low 0.0541 | locus YDR195W, strain ref2 0.187 | locus YDR297W, strain sur2, active compounds read low 0.068 | locus YDR318W, strain mcm21, active compounds read low 0.0636 | locus YDR334W, strain swr1, active compounds read low 0.0851 | locus YDR335W, strain msn5, active compounds read low 0.0739 | locus YDR388W, active compounds read low 0.061 | locus YDR392W, strain spt3, active compounds read low 0.112 | locus YDR502C, strain sam2, active compounds read low 0.0605 | locus YEL003W, strain gim4, active compounds read low 0.0605 | locus YEL037C, strain rad23, active compounds read low 0.178 | locus YEL061C, strain CIN8 (second series), active compounds read low 0.0786 | locus YEL061C, strain CIN8, active compounds read low 0.05 | locus YER015W, strain faa2, active compounds read low 0.0762 | locus YER016W, strain bim1, active compounds read low 0.081 | locus YER110C, active compounds read low 0.0778 | locus YER111C, strain swi4, active compounds read low 0.0829 | locus YER155C, strain BEM2 (second series), active compounds read low 0.0957 | locus YER155C, strain BEM2, active compounds read low 0.0627 | locus YER167W, strain BCK2, active compounds read low 0.0526 | locus YFR010W, strain ubp6, active compounds read low 0.136 | locus YGL078C, strain dbp3, active compounds read low 0.0565 | locus YGL086W, strain mad1, active compounds read low 0.0589 | locus YGL167C, strain pmr1, active compounds read low 0.393 | locus YGL173C, strain kem1, active compounds read low 0.214 | locus YGL227W, strain vid30, active compounds read low 0.072 | locus YGL240W, strain doc1, active compounds read low 0.203 | locus YGL248W, strain PDE1, active compounds read low 0.0468 | locus YGL253W, strain hxk2, active compounds read low 0.0793 | locus YGR078C, strain PAC10, active compounds read low 0.0557 | locus YGR135W, strain pre9, active compounds read low 0.066 | locus YGR229C, strain SMI1, active compounds read low 0.0658 | locus YGR252W, strain gcn5, active compounds read low 0.176 | locus YHR013C, strain ard1, active compounds read low 0.175 | locus YHR027C, strain rpn1, active compounds read low 0.103 | locus YHR030C, strain SLT2, active compounds read low 0.0491 and 0.174 | locus YHR079C, strain IRE1 (second series), active compounds read low 0.0547 | locus YHR079C, strain IRE1, active compounds read low 0.181 | locus YHR094C, strain hxt1, active compounds read low 0.0577 | locus YHR129C, strain ARP1, active compounds read low 0.0553 | locus YHR142W, strain chs7, active compounds read low 0.0817 | locus YHR200W, strain rpn10, active compounds read low 0.0598 | locus YIL066C, strain RNR3, active compounds read low 0.0519 | locus YIL073C, strain SPO22, active compounds read low 0.132 | locus YIL125W, strain kgd1, active compounds read low 0.0561 | locus YIR030C, strain dcg1, active compounds read low 0.0588 | locus YJL092W, strain hpr5, active compounds read low 0.08 | locus YJL095W, strain BCK1 (second series), active compounds read low 0.0601 | locus YJL095W, strain BCK1, active compounds read low 0.0573 and 0.268 | locus YJL115W, strain asf1, active compounds read low 0.123 | locus YJL129C, strain trk1, active compounds read low 0.257 | locus YJL134W, strain LCB3, active compounds read low 0.0484 | locus YJL154C, strain vps35, active compounds read low 0.165 | locus YJL164C, strain tpk1, active compounds read low 0.0744 | locus YJL166W, strain qcr8, active compounds read low 0.0848 | locus YJL168C, strain set2, active compounds read low 0.0599 | locus YJL187C, strain SWE1 (second series), active compounds read low 0.0487 | locus YJL187C, strain SWE1, active compounds read low 0.0904 | locus YJR043C, strain POL32, active compounds read low 0.0693 | locus YJR066W, strain TOR1, active compounds read low 0.735
